The record followed here is PubChem BioAssay (NCATS).

A short description of experiment [1]: S16 Schwann cell PMP22 intronic element firefly luciferase assay (AID 624032). Further: nearly all actives have a fitted effect of over 30% in size. Further: potency means the concentration at half of the fitted maximal effect. Put shortly:
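Rat S16 Schwann cells stably carrying firefly luciferase driven by a PMP22 intronic element, in 10% FBS, treated 24 h at 37 C. ONE-Glo luminescence normalized to PTC124 control and DMSO (0%); curves classed by r2, magnitude and activity.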

The next experiment deals with 7G8. In words: qHTS profiling for inhibitors of Plasmodium falciparum proliferation (AID 504749). Further: nearly all actives have a fitted effect of over 60% in size. Further: potency means the concentration at half of the fitted maximal effect. As to conditions: P. falciparum in erythrocytes, SYBR Green DNA, 72 h; series mostly up to 28.7 µM. Put shortly:
(§1)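 P. falciparum-infected erythrocytes (0.3% parasitemia, 2.5% hematocrit) incubated with compound 72 h at 37 C, 5% CO2. Parasite DNA detected by SYBR Green after lysis, overnight at room temperature; normalised to 0.29 uM artemisinin and DMSO.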

The next experiment has as its system CP266. The experiment is described as above. Conditions: P. falciparum in erythrocytes, SYBR Green DNA, 72 h; series mostly up to 28.7 µM. Put shortly: as §1
The subject of the next experiment is DIV17. The experiment is described as above. As to conditions: P. falciparum in erythrocytes, SYBR Green DNA, 72 h; series mostly up to 28.7 µM. Put shortly:
as §1

The test system of another experiment is PC26. The description is as above. As to conditions: P. falciparum in erythrocytes, SYBR Green DNA, 72 h; series mostly up to 28.7 µM. Put shortly: as §1
Another experiment relates to TAB109. The experiment is described as above. Conditions: P. falciparum in erythrocytes, SYBR Green DNA, 72 h; series mostly up to 28.7 µM. In outline: as §1
For another experiment, the system named is W2. The description is as above. As to conditions: P. falciparum in erythrocytes, SYBR Green DNA, 72 h; series mostly up to 28.7 µM. Put shortly:
as §1

Experiment [2] has as its target ATP-dependent 6-phosphofructokinase (Trypanosoma brucei brucei) (UniProt O15648). In words: qHTS Assay to Find Inhibitors of T. brucei phosphofructokinase: hit validation (AID 492961). In outline: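 Luminescence from ADP-Glo reports ADP generated as T. brucei PFK (1.25 nM) phosphorylates 0.5 mM fructose-6-phosphate using 0.1 mM ATP. Reactions ran 45 min at room temperature, pH 8.0.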
(In general: Quantitative high-throughput screening tests each substance at several concentrations.)

The nature of experiment [3]: S16 Schwann cell PMP22 intronic element beta-lactamase assay (AID 624044; calls by dose curve; further: nearly all actives have a fitted effect of over 15% in size). As to conditions: S16 rat Schwann cells, PMP22 element beta-lactamase FRET, 24 h; ratio activity, negative = inhibition: at 38.3 µM (top of the series). In outline:
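Rat S16 Schwann cells with beta-Lac driven by a PMP22 intronic element, compound-treated 24 h at 37 °C. LiveBLAzer FRET B/G read: 460 nm normalized to potassium clavulanate vs DMSO; 535 nm FRET as viability; concentration-effect curves classified.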

Experiment [4] deals with Cytochrome P450 3A4 (Homo sapiens) (UniProt P08684). In words: qHTS Assay for Inhibitors and Substrates of Cytochrome P450 3A4 (AID 884). Further: nearly all actives have a fitted effect of over 50% in size. Put shortly: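 20 nM human CYP3A4 with 25 uM Luciferin-PPXE (at KM) in 200 mM KPO4, preincubated 10 min with compound; NADPH regeneration started a 60 min RT reaction. Luciferin detected by luminescence, normalized to 57 uM ketoconazole as full inhibition.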
Chain of Cytochrome P450 3A4 (Homo sapiens) (P08684 whole entry, looked up): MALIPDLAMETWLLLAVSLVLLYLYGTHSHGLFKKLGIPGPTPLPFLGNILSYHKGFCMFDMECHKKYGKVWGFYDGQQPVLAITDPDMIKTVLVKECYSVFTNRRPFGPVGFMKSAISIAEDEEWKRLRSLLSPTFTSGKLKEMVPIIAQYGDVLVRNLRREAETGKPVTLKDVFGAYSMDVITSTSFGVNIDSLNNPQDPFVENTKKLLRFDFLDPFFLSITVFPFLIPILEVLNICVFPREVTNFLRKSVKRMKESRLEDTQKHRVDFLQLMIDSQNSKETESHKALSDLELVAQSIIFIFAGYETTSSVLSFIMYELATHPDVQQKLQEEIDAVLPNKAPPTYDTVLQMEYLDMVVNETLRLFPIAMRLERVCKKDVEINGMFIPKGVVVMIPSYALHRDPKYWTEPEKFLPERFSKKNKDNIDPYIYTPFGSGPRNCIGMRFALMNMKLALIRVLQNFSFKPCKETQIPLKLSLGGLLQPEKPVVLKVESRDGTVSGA

The nature of experiment [5]: Confirmation and Secondary Assay for Modulators of Hemoglobin Beta Chain Splicing at IVS2 654 locus (AID 910).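 Further: HeLa cells stably carrying EGFP split by mutant beta-globin IVS2-654 intron.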 Put shortly:
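HeLa cells stably expressing EGFP interrupted by β-globin IVS2-654 intron, seeded overnight in Opti-MEM/2% FCS, then treated 2 days at 37 °C. Restored splicing read as total peak GFP intensity per well by laser scanning cytometry (488 nm excitation, 500–520 nm emission); 500 nM antisense PNA as control.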

Experiment [6] is described as follows: Confirmation and Secondary Assay for Modulators of Hemoglobin Beta Chain Splicing at IVS2 705 locus (AID 930).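 Further: HeLa cells stably expressing the EGFP-705 splicing reporter; GFP fluorescence per well restored by corrected splicing of the IVS2-705 intron in EGFP.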 In outline:
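Splice-correction reporter: EGFP cDNA split by beta-globin intron 2 bearing the 705 mutation, stably in HeLa. Compound incubation 2 days, 37C; fluorescent objects 5-250 µm summed per well.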

Values without a mark were called inactive. Inconclusive results are not listed. The source made the active and inactive calls. Unless noted, the call rests on the fitted dose curve; in most records, active means well fitted curve in the direction sought with a large enough effect; inconclusive means small, poorly fitted or top-dose-only effect, or another doubt; inactive means no such curve, though single readings can be large; an effect the other way counts as inactive or inconclusive.

Chain of ATP-dependent 6-phosphofructokinase (Trypanosoma brucei brucei) (O15648 whole entry, looked up): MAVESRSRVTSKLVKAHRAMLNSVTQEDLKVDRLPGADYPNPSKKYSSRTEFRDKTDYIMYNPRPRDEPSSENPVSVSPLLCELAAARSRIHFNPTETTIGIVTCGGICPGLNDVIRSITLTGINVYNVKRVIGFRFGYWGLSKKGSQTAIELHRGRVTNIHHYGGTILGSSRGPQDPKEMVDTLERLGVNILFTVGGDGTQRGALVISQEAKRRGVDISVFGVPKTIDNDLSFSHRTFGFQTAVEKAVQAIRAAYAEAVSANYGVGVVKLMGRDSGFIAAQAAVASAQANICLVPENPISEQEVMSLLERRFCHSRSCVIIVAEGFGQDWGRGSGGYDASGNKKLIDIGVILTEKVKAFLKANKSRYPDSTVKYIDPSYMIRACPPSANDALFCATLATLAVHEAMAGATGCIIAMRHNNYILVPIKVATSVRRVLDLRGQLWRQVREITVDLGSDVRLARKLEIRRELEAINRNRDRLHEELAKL

As to `OCC(O)[C@H]1O[C@@H]2O[C@H](C(Cl)(Cl)Cl)O[C@@H]2[C@H]1O` (stereo not given in full), the Potency entry (in [1]; with 7G8; in the experiment with CP266; with DIV17; with PC26; in the experiment on TAB109) was “inactive” throughout. Further, the Potency result in the experiment on W2 is “inactive”.
`C=CC[N+]1(C)CCC23c4c5ccc(O)c4O[C@H]2C(=O)CC[C@@]3(O)C1C5` (stereo not given in full): the result in experiment [2] was inactive. Besides, the Potency entry (in [1]; in the experiment with 7G8; in the experiment on CP266; with DIV17; with PC26; in the experiment on TAB109) was “inactive” in each case. In addition, the Potency entry with W2 was “inactive”.
With `CC1(C)[C@@H](C=C(Cl)Cl)[C@@H]1C(=O)OCc1c(F)c(F)cc(F)c1F`, the outcome in [2] was inactive. The Potency entry (in [3]; with 7G8; in the experiment with CP266; in the experiment with DIV17; in the experiment with PC26) was “inactive” in each case.
For `CCCC(C)C1(CC)C(=O)NC(=S)NC1=O` (stereo not given), the outcome in experiment [2] was inactive. For the same compound, the Potency result (in experiment [1]; with CP266; with DIV17; in the experiment on PC26; in the experiment with TAB109) was “inactive” each time. Besides, the Potency in the experiment on W2 is 9.53 µM (active).
`CC(CO)NC(=O)C1C=C2c3cccc4[nH]cc(c34)CC2N(C)C1` (stereo not given): the Potency result (in experiment [1]; in the experiment with 7G8; with CP266; with PC26; in the experiment on TAB109; in the experiment on W2) was “inactive” throughout.
`C[C@@H]1CC[C@H]2[C@@H](C)C(=O)O[C@@H]3OC4(C)CC[C@@H]1C32OO4` (stereo not given in full): the Potency was 0.0016 µM (active) in the experiment with 7G8; 0.019 µM (active) in the experiment on CP266; 0.0095 µM (active) in the experiment with DIV17; 0.0076 µM (active) with PC26; 0.0045 µM (active) in the experiment with TAB109; 0.003 µM (active) with W2.
In the case of `C#CC1(O)C=CC2C3CCC4=CC(=O)CCC4C3CCC21CC` (stereo not given), the outcome in experiment [2] was inactive. In addition, the Potency in experiment [1] was 6.42 µM (active); in the experiment with 7G8, 12.6 µM (active); in the experiment with DIV17 it was 9.53 µM (active); in the experiment with PC26, 6.75 µM (active); in the experiment with W2 it was 6.01 µM (active). Also, the Potency result in [3] was “inactive”.
`NC(Cc1ccc(Oc2cc(I)c(O)c(I)c2)c(I)c1)C(=O)O` (stereo not given): the Potency result (in [1]; in the experiment with 7G8; with CP266; in the experiment with DIV17; with PC26; in the experiment on TAB109) was “inactive” each time.
As for `COC(C(=O)C(O)C(C)O)C1Cc2cc3cc(OC4CC(OC5CC(O)C(OC)C(C)O5)C(OC(C)=O)C(C)O4)c(C)c(O)c3c(O)c2C(=O)C1OC1CC(OC2CC(OC3CC(C)(O)C(OC(C)=O)C(C)O3)C(O)C(C)O2)C(O)C(C)O1` (stereo not given), in experiment [1], the Potency result was “inactive”. The Potency in the experiment on 7G8 is 0.112 µM (active); in the experiment with DIV17, 2.69 µM (active); in the experiment with TAB109 it was 0.794 µM (active); in the experiment on W2, 0.426 µM (active).
As for `CCOC(=O)/C=C(C)/C=C/CC(C)CCCC(C)C` (stereo not given), the compound was called inactive in experiment [2]. The Potency entry (in experiment [1]; in the experiment with 7G8; in the experiment on CP266; with DIV17; with PC26; in the experiment with TAB109) was “inactive” each time. In addition, the Potency entry in the experiment with W2 was “inactive”.
Turning to `CC1(C)S[C@@H]2[C@H](N)C(=O)N2C1C(=O)O` (stereo not given in full), the Potency entry (in [1]; in the experiment with 7G8; with CP266; in the experiment with DIV17; with PC26; with TAB109) was “inactive” each time. Further, in the experiment with W2, the Potency result was “inactive”.
As for `CCCCCCC(=O)O[C@H]1CC[C@H]2[C@@H]3CCC4CC(=O)C=C(C)[C@]4(C)[C@H]3CC[C@]12C` (stereo not given in full), the Potency in experiment [1] is 11.4 µM (active); with 7G8, 8.91 µM (active); in the experiment with W2 it was 7.57 µM (active). The Potency entry (in [3]; with CP266; with PC26; in the experiment on TAB109) was “inactive” throughout.
Consider `C=C1CC2C(CC[C@]3(C)C(=O)CCC23)[C@]2(C)C=CC(=O)C=C12` (stereo not given in full), for which the Potency entry (in experiment [4]; in [5]; in the experiment with CP266; with DIV17; with PC26; in the experiment on TAB109) was “inactive” each time. Further, the compound was classed as inactive in experiment [6] and in experiment [2]. Also, in [1], the Potency is 11.4 µM (active).
As for `C[C@H](N)Cc1ccccc1`, the Potency entry (in experiment [1]; in the experiment on 7G8; in the experiment with CP266; with PC26; in the experiment on TAB109; in the experiment on W2) was “inactive” in each case.
